Compound activity (PubChem)
Pf growth 48h: Primary qHTS for delayed death inhibitors of the malarial parasite plastid, 48 hour incubation | 5.9% of 310,000 active | P. falciparum luciferase growth in erythrocytes, 48 h | Potency, µM (top dose mostly 28.7 µM), without a hit: top-dose activity change, negative = inhibition, usual class: inhibitors | AID 504832, 2011; further: potency means the concentration at half of the fitted maximal effect; on the % scale 0 is the no-effect control and ±100 the full control effect
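Luciferase-expressing parasites in RBCs, 2% Hct / 0.1% parasitemia final; RPMI 1640 + 0.5% Albumax; 37 C, 5% CO2, one generation; luminescence read-out, lower signal = inhibition.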
LmPK inh: qHTS Assay for Inhibitors of Leishmania Mexicana Pyruvate Kinase (LmPK). Q27686. Potency, µM (highest dose often 57.5 µM), inactives show at the top dose activity change, negative = inhibition, most hits filed as inhibitors. purified LmPK, Kinase-Glo ATP luminescence, 1 h. 0.37% of 290,000 active; further: potency means the concentration at half of the fitted maximal effect; on the % scale 0 is the no-effect control and ±100 the full control effect
Target sequence (Q27686 whole entry, looked up): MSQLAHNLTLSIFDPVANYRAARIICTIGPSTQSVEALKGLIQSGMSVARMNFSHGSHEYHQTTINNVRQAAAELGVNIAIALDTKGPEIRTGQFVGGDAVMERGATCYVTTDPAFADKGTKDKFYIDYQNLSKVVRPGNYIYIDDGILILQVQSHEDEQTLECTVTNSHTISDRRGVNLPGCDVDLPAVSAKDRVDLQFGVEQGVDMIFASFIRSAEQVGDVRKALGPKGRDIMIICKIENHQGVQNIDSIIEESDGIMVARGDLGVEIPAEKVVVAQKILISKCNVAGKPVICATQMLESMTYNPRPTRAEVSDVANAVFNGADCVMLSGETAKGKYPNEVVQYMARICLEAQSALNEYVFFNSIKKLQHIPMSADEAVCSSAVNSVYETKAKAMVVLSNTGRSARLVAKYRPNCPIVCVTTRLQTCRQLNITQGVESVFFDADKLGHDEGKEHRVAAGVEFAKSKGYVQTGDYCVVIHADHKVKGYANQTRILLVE
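Purified LmPK (0.1 nM) converted ADP (0.1 mM) to ATP with PEP (0.5 mM) in imidazole buffer pH 7.2 with KCl and MgCl2, 1 h at room temperature. ATP was read by Kinase-Glo luminescence; data normalized to uninhibited and no-enzyme controls.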
Shiga inhibitor: A qHTS for Small Molecule Inhibitors of Shiga Toxin; Vero cells, Shiga toxin protein synthesis inhibition reporter; inhibition, % at 38.7 µM; 9.2% of 290,000 active; AID 2315, 2010; in the data active means inhibition mostly above about 28%, no sharp cut-off; inactive means mostly below about 43%; further: 0% is about no effect
CHX counter: Cycloheximide Counterscreen for Small Molecule Inhibitors of Shiga Toxin; max response, %; cell reporter, cycloheximide protein synthesis inhibition counterscreen; 12% of 300,000 active; in the data active means max response mostly above about 13%, no sharp cut-off; inactive means mostly below about 14%; further: read at 38.3 µM for the half of the compounds with a filed dose; 0% is about no effect
Pf growth 96h: Primary qHTS for delayed death inhibitors of the malarial parasite plastid, 96 hour incubation. P. falciparum luciferase reporter growth, 96 h. Potency, µM (highest dose often 28.7 µM), without a hit: top-dose activity change, negative = inhibition, usual class: inhibitors. 6.9% of 320,000 active; further: potency means the concentration at half of the fitted maximal effect; on the % scale 0 is the no-effect control and ±100 the full control effect
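P. falciparum expressing integrated firefly luciferase grown in erythrocytes (2% hematocrit, 0.05% parasitemia final) with compounds for 96 hours at 37 C, 5% CO2. Growth inhibition read as loss of luminescence after adding luciferase detection reagent.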
* marks the source's active call; other numbers are inactive results; u = inconclusive; x = no result given. In the library only some 22% were active in any assay of this set; here they are far more common. Unless noted, the call rests on the fitted dose curve; in most records, active means well fitted inhibition curve with a large enough effect; inconclusive means small, poorly fitted or top-dose-only effect, or another doubt; inactive means no such curve, though single readings can be large or run the other way.

SMILES	Pf growth 48h	LmPK inh	Shiga inhibitor	CHX counter	Pf growth 96h
COc1cccc(CN(C)C(=O)c2ccc3c(=O)n4c(nc3c2)CCC4)c1OC	-5%	-6%	69	36*	-4%
O=C(CCn1nnnc1CN1CCOCC1)N1CCC(c2cccc(Cl)c2)C1 (stereo not drawn)	1%	8%	-6	1	u
CCc1cc(C(=O)N=Nc2c(O)[nH]c3ccc([N+](=O)[O-])cc23)c2ccccc2n1	-10%	-4%	-10	-3	u
CC(C)Cc1cc(C(=O)NCc2cccnc2)no1	x	10%	13	25*	15%
COc1ccccc1NC(=O)c1c(N=Cc2c(O)ccc3ccccc23)cnn1C	7.4µM*	5%	11	0	u
O=CN1CCN(C(=O)CC(c2ccccc2)c2cc(Br)ccc2O)CC1 (stereo not drawn)	-24%	-7%	-5	1	374%
